Reference: ChEMBL document CHEMBL3988442, “University of Dundee, Small-Polar-MMV Screening Library” (2021)
The whole screen tested about 48,000 compounds, of which about 13,000 (27%) showed an effect of 50% or more. The list shows a part of the results.

Tested on: Wolbachia pipientis
Experiment: Anti-Wolbachia Cell-Based Screen
Format: functional
Set-up: scale not given: in the data most compounds retested in dose-response had high values
Settings: 5 µM

Row | SMILES | Percent Effect [%]
1 | CC(C)C1CN(c2ncccc2Cl)CCC(=O)N1Cc1ccc(F)cc1 (stereo unspecified) | 6.297
2 | CC(C)N1CCC(c2cccc(C(=O)N(C)C)n2)CC1 | 126.2
3 | O=C(NCCCn1ccnc1)NCC(c1ccco1)N1CCCC1 (stereo unspecified) | 97.42
4 | CNC(=O)C1(c2cnccn2)CCCN1C(=O)c1ccc(OC)cc1 (stereo unspecified) | 106.6
5 | O=C(O)C(F)(F)F.O=c1ccc2c(n1CC1CCOCC1)CCN(Cc1ccoc1)CC2 | 125.5
6 | CC(C)N(C)S(=O)(=O)N(C)Cc1cnn(C)c1 | -10.04
7 | CC1(C)Cc2nc(C(C)(C)C)ncc2C(NC(=O)CN)C1 (stereo unspecified) | 108.4
8 | Cc1occc1C(=O)N1CCC2(CCN(C(=O)c3cccnc3)C2)CC1.O=C(O)C(F)(F)F | 124.8
9 | COc1ccc2[nH]nc(CN3CCN(Cc4cccc(F)c4)CC3)c2c1 | -9.903
10 | CCc1nc(CC)n(CC(=O)NCc2cccc(C)c2)n1 | 86.53
11 | COCc1ccc(C(=O)N2CCc3c(ncnc3N3CCOCC3)C2)o1 | -21.39
12 | CC(C)CC(=O)N1CCc2ccc(S(=O)(=O)N3CCN(C)CC3)cc2C1 | 0.4144
13 | Cc1ccc(CNC(=O)NC2CCN(CC(F)F)CC2)cc1 | -0.1084
14 | C[C@H]1CN(CC2CCOCC2)C[C@@]12CCN(Cc1cccnc1)C2=O.O=C(O)C(F)(F)F.O=C(O)C(F)(F)F | 107.6
15 | Cc1ccc(OCc2nnc(SCC3CCCN(C)C3)o2)cc1 (stereo unspecified) | 8.956
16 | COCCC1(C(=O)O)CCCN(C(=O)c2cnc3c(c2)CCCC3)C1 (stereo unspecified) | 8.826
17 | Cc1ncsc1CNC(=O)CCN1CCN(c2ccccn2)CC1 | -8.127
18 | COc1ccc(C(=O)N2C[C@@H](CN3CCCC3)[C@@H](CO)C2)c(C)c1 | 5.26
19 | Cc1nc(-c2c(C)noc2C)cc(C2CCN(S(=O)(=O)N(C)C)CC2)n1 | 103.8
20 | CCN(CC)C(=O)c1ccc(CNc2ncc(C#N)cc2Cl)cc1 | 2.172
21 | O=S(=O)(c1cccc(F)c1)N1C[C@@H]2CC[C@H](C1)N(Cc1ccccc1)C2 | 7.587
22 | CCc1c(O)nc(SCC(=O)Nc2ccccc2)n(C(C)CC)c1=O (stereo unspecified) | -0.04082
23 | CCn1cc2c(n1)C(COC)CN(Cc1ccccn1)C2 (stereo unspecified) | -2.413

Row | SMILES | Percent Effect [%]
24 | Cc1ccccc1-c1cncc(C2CCN(Cc3ccccn3)CC2)n1 | 93.34
25 | c1ccc(OCCNC2CCN(c3ncccn3)CC2)cc1 | -7.109
26 | CC(NC(=O)Cn1cccn1)c1ccc2c(c1)OCCO2 (stereo unspecified) | 96.81
27 | CN(C)C(=O)CN1C[C@@H]2CC[C@H](C1)N(C/C=C/c1ccc(F)cc1)C2 | 0.7109
28 | COC(=O)CCN(CC1CCCO1)C(=O)CCc1ccc(OC)cc1 (stereo unspecified) | -1.307
29 | CNc1ncc(CN(C)Cc2cc(O)c3cc(F)ccc3n2)cn1 | -2.585
30 | CN(Cc1cccs1)C(=O)CS(=O)(=O)Cc1ccc(Cl)c(Cl)c1 | 0.1099
31 | N#CCCN(CC1CCCO1)C(=O)c1ccc2nonc2c1 (stereo unspecified) | 113
32 | CC(=O)Nc1c(C)cnn1Cc1cc(F)ccc1F | -3.865
33 | CC(Cn1cccn1)NC(=O)NCCN1CCc2ccccc2C1 (stereo unspecified) | 1.571
34 | O=C(CCNC(=O)c1ccoc1)Nc1c(F)cccc1F | -2.292
35 | CCOC(C)c1nc(Cn2cc(C)cn2)cs1 (stereo unspecified) | -10.7
36 | CS(=O)(=O)N1CCCC12CCCN(C(=O)c1cc(F)cc(F)c1)C2 (stereo unspecified) | 3.882
37 | CNC(=O)COC1COC2(CCN(c3cnccn3)CC2)C1.O=C(O)C(F)(F)F (stereo unspecified) | 11.18
38 | Cc1nc(-c2ccc(S(=O)(=O)N3CCSCC3)cc2)co1 | -2.351
39 | Cc1cncc(C2CCCN(Cc3cccn3C)C2)n1 (stereo unspecified) | 4.46
40 | CNc1ccnc(N2CCC(c3nnc(CN4CCCC4)n3C)CC2)n1 | 5.752
41 | O=C(NCc1ccccn1)NCC(c1ccco1)N1CCCC1 (stereo unspecified) | 11.6
42 | CCc1ccc(S(=O)(=O)Nc2cn(C)cc(Br)c2=O)cc1 | -15.07
43 | CN(Cc1ccco1)Cc1ccccc1CNC(=O)c1c[nH]nn1 | 2.895
44 | CN(C)C(=O)N1CCC2(CCCN(c3ncccn3)C2)C1.O=C(O)C(F)(F)F (stereo unspecified) | 113.7
45 | COC(=O)N1CCC(c2nnc(Cn3ccnc3)n2C)CC1 | 110.5
46 | CC(C)n1cc(C(=O)N2CCC(n3cc(C(C)(C)C)nn3)CC2)cn1 | 5.915

Row | SMILES | Percent Effect [%]
47 | CCOc1ccccc1C(=O)NS(=O)(=O)c1ccc2c(c1)OCCCO2 | -4.596
48 | Cc1ccc(C(=O)N2CCN(CCCSCC#N)CC2)cc1F | 105.3
49 | CC(C)(C)C(=O)N1CCC2(COCc3cnc(N4CCOCC4)nc32)C1 (stereo unspecified) | -4.302
50 | Cc1nc(C)n(CC2CCCN2Cc2cscn2)n1 (stereo unspecified) | -0.8371
51 | COc1ccc(C(=O)Nc2cnn(CC(=O)NC3CCCC3)c2)c(O)c1 | -2.411
52 | CNc1cc(C2CCCN2C(=O)c2ccc(=O)[nH]n2)ccn1.O=CO (stereo unspecified) | 167.7
53 | CCCOc1ccc(C(=O)N2C[C@@H](CN3CCCC3)[C@@H](CO)C2)cc1Cl | 0.3871
54 | Fc1cccc(-n2ccc(CN3CCCCC3Cn3cncn3)n2)c1 (stereo unspecified) | -7.7
55 | CSc1nccc(N2C[C@@H]3CC[C@H](C2)N(CC2CCC2)C3=O)n1 | 23.13
56 | COCCNc1ccccc1CNC(=O)NCc1nc(C)c(C)s1 | -3.267
57 | CCC(=O)N1CC[C@H](O)[C@@H]1Cc1ccccc1 | 99.45
58 | O=C(O)C(F)(F)F.O=C1COC2(COCCN(Cc3ccsc3)C2)CN1c1ccc(F)cc1 (stereo unspecified) | 3.467
59 | Cc1cccc2c1nc1n2[C@@H](CNC(=O)c2ccccn2)COC1 | -9.692
60 | COCCN1CCC(c2nc3ccccc3[nH]2)CC1 | 5.31
61 | Cc1nc(N2CCCC2)nc(C)c1NS(=O)(=O)c1ccccc1F | -5.726
62 | O=C(C1CCCS1)N1CCOc2cccc(F)c21 (stereo unspecified) | -0.5094
63 | Cc1cccc(Nc2nccnc2C2CCCN(CC(=O)N(C)C)C2)n1 (stereo unspecified) | 110.8
64 | COc1cccc(-n2cc(-c3ccnc(N[C@@H](CO)C(C)C)n3)cn2)c1 | -10.41
65 | COc1ccc(CNC(=O)NCc2c(C)cc(C)[nH]c2=O)cc1 | -8.384
66 | O=C(C1CCCC1)N1CC2(CCN(C3COC3)C2)OCc2ccccc21 (stereo unspecified) | 114.9
67 | CCOC1CCN(CCc2nc(-c3cccc(Cl)c3)no2)CC1 | 9.803
68 | CCCOC(=O)NCCC1CN(c2cnn(C)c(=O)c2)CCO1 (stereo unspecified) | 96.42
69 | Cn1c2ncccc2c(=O)n1CC(=O)NCCc1c(F)cccc1F | 97.5

Row | SMILES | Percent Effect [%]
70 | COc1cccc(CNC(=O)CCOc2ccccc2C)c1 | 9.384
71 | COc1ccc(OCc2nc(C(=O)NCCN3CCOCC3)co2)cc1 | -20.12
72 | COc1cccc(CNCCc2cc(F)cc3c2OCOC3)c1 | -0.9463
73 | CCS(=O)(=O)CC(=O)Nc1cccc2c1CN(CC(C)C)C2 | -13.69
74 | CCC(=O)NC1CCCN(Cc2ccc(NC(C)=O)cc2)C1 (stereo unspecified) | 21.19
75 | CC(C)[C@@H]1CN(CCCOc2ccc(F)cc2)C[C@H]1NS(C)(=O)=O | 10.36
76 | O=c1n(Cc2ccccc2F)nc2ncccn12 | 224.5
77 | CCC1CCCCN1Cc1nc2c(cnn2C)c(=O)[nH]1 (stereo unspecified) | 107.5
78 | Cc1cc(C2CCCN2CCCc2nc3ccccc3o2)on1 (stereo unspecified) | 8.097
79 | CCOCCN1CCN(Cc2nnc(-c3ccco3)o2)CC1 | 1.125
80 | CCC(CC)C(CNC(=O)Nc1cc(C)nn1C)N1CCOCC1 (stereo unspecified) | -3.913
81 | CCn1cc2c(n1)C(COCC1CC1)CN(C(=O)c1ccsc1)C2 (stereo unspecified) | 2.501
82 | Cc1cccnc1[C@H](C)NC(=O)Cc1cc2c(cc1Cl)OCCO2 | 3.322
83 | Cn1cc(S(=O)(=O)Nc2c(F)cccc2N2CCCC2)cn1 | -10.22
84 | Cn1cnc2c1CCN(CCCOc1ccc(C#N)cc1)C2 | -1.382
85 | CN(C)CCN1CCCC12CCCN(Cc1ccoc1)C2.O=C(O)C(F)(F)F.O=C(O)C(F)(F)F.O=C(O)C(F)(F)F (stereo unspecified) | 19.5
86 | CC(C)S(=O)(=O)C(C)C(=O)Nc1ccc2oc(C3CC3)nc2c1 (stereo unspecified) | -8.387
87 | Cc1ccc(SCCN(C)C(=O)c2cn([C@H]3CC[C@@H](N)CC3)nn2)cc1 | 1.127
88 | CCc1ncc(CN2CCCC3(CCC(=O)N(CCC(C)C)C3)C2)cn1 (stereo unspecified) | -16.36
89 | O=S(=O)(NCCn1cc(C2CCOC2)nn1)c1ccc(Cl)cc1 (stereo unspecified) | 2.449
90 | Cn1c(C(N)=O)ccc1-c1ccccc1 | 3.483
91 | CS(=O)(=O)N1C[C@H]2CNC[C@@]2(C(=O)NCCCc2ccccc2)C1 | 15.21
